# Compounds with a hit are over-represented: about 1.9% of the library has one in this group of screens.
# Furin inhibitor – blocks human furin protease activity; P09958; purified furin, fluorogenic substrate cleavage; inhibition, % at 20 µM or 30 µM; hit rate 0.061% among 220,000; AID 463115; in the data active = inhibition above about 25%
# Target sequence (P09958 108-714 limits assumed): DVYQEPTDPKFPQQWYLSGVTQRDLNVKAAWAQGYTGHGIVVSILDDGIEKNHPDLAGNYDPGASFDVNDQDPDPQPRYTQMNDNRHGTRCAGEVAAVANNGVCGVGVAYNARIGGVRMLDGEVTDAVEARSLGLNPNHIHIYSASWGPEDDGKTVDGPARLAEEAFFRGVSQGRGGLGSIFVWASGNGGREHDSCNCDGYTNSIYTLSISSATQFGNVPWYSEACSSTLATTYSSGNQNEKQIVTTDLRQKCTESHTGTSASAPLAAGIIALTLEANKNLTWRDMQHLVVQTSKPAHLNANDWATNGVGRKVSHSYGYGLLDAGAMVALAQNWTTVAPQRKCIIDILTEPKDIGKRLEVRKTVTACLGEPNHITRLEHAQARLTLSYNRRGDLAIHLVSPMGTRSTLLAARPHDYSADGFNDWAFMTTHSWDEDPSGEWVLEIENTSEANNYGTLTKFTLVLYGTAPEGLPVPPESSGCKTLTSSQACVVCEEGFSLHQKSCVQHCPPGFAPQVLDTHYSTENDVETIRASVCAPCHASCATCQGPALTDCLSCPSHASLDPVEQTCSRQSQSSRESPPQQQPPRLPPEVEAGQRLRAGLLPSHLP
# EP2 modulator – modulators of human EP2 prostaglandin E2 receptor; AID 940; EP2-expressing cells, cAMP HTRF FRET, PGE2 co-stimulation; induction, % at 25 µM; hit rate 0.83% among 260,000; P43116;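 active = compounds whose cAMP rise, as percent of the full-agonist control response, exceeds 60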;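 also: rat C6 glioma line stably carrying human EP2 under a CMV promoter; the protocol text gives 20 µM as final concentration; 100% = response of wells given 1 µM PGE2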
# HMGR II inh – inhibitors of class II HMG-CoA reductase from Enterococcus faecalis. purified E. faecalis HMGR, NADPH absorbance 340 nm kinetic. inhibition, % at 10 µM. hit rate 0.41% among 190,000. AID 1066;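 active = inhibition above a set limit, the median over all tested compounds plus 3 SD, cut at about 9.5% in these data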;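 also: enzyme runs in reverse so mevalonate oxidation gives rising NADPH absorbance; 0% = complete reaction with DMSO and 100% = background rate lacking mevalonate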
# EP2 antag – EP2 receptor (human) inhibition; C6 glioma cells expressing human EP2, cAMP TR-FRET; cells stimulated with saturating PGE2; inhibition, % at 25 µM; hit rate 0.52% among 260,000; AID 1422;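 active = percent inhibition above 40 after rounding to a whole number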;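 also: rat C6 glioma host cells with rolipram phosphodiesterase inhibitor present; the protocol text gives 20 µM as final concentration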
# m-calpain inh – inhibitors of pig calpain II. purified calpain II, fluorogenic peptide substrate, 30 min. inhibition, % at 16 µM. hit rate 0.37% among 220,000. AID 1236;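 active = inhibition above about 50%, limit read from the data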
# EP2 confirm – EP2 receptor cAMP induction, counter-screens negative | shares compounds with EP2 modulator | C6 glioma EP2 cells, cAMP HTRF induction; plus low (about EC15) PGE2 agonist | calls only at 20 µM (by protocol) | hit rate 47% among 1,300;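 active = cAMP induction above 50% in the main assay while under 30% in all four parallel counter assays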;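 also: rat C6 glioma cells stably expressing human EP2 receptor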
# Starred values were filed as active, the others as inactive; i = inactive; · = no result shown; + = active, no number; ! = a repeat was not active.
SMILES,Furin inhibitor,EP2 modulator,HMGR II inh,EP2 antag,m-calpain inh,EP2 confirm
Brc1cc2c(cc1Cn1c(-c3cncs3)nc3ccccc31)OCO2,-15,50,-4,7,0,·
C(=N\Nc1nc2ccccc2[nH]1)/c1ccccc1,-22,-19,-4,10,-14,·
Cc1cc(OCc2nc(-c3ccc(NC(=O)c4cccnc4)cc3)no2)ccc1Cl,-12,-3,-11,5,16,·
C=CCc1cc(C=O)cc(OC)c1OCc1c(Cl)cccc1Cl,-8,92*,-3,8,-28,+
O=c1cc2c(nn1Cc1c(Cl)cccc1Cl)-c1ccccc1CC2,-2,78*,-7,8,-27,+
C/C(CC/C(C)=N/O)=N\O,·,-15,·,15,·,·
CSc1nc(-c2ccc(Cl)cc2)nn1S(=O)(=O)c1ccccc1,-12,85*,4,13,-16,+
CNc1cccc2c1C(=O)c1ccccc1C2=O,-8,-4,7,12,-8,·
Cc1cc2cc(C(c3nnnn3C3CCCC3)N3CCC(Cc4ccccc4)CC3)c(=O)[nH]c2cc1C (stereo not drawn),·,12,·,12,·,·
Cc1sc2ncnc(SCc3ccco3)c2c1C,19,64*,-3,9,17,+
O=C(O/N=C1\CCS(=O)(=O)c2sccc21)c1ccccc1,-6,2,5,3,24,·
CS(=O)(=O)N(Cc1ccccc1)c1ccccc1C(=O)Nc1ccccc1C(=O)NCc1ccco1,-21,88*,2,8,9,+
CCCCCNC1=CC(=O)CC(c2ccccc2)C1 (stereo not drawn),-10,-8,-5,10,20,·
COc1cc2nc(N3CCN(C(=O)C4CCCO4)CC3)nc(N)c2cc1OC (stereo not drawn),-99,6,-3,18,-281,i
COc1ccc(-c2nnc(CSc3nnc(-c4ccncc4)n3C3CCCCC3)o2)cc1OC,-25,5,-4,4,-13,·
COc1ccc(-c2cc(C(=O)O)no2)cc1OC,·,16,·,8,·,·
Cc1cccc(OCCCC(=O)N2CCCc3ccccc32)c1C,-6,82*,-3,7,-3,+
Cc1cccc(Cn2c(Cc3ccccc3)nc3ccccc32)c1,-10,93*,-6,10,32,+
CCOP(=O)(OCC)c1nc(-c2cccc3ccccc23)oc1NCc1ccccc1,-17,77*,-12,2,-494,+
CCOc1ccccc1-c1nc2c([nH]1)c(=O)n(C)c(=O)n2C,-17,35,-4,4,-80,·
COCCNC(=O)C(c1ccc(F)cc1)N(CC1CCCO1)C(=O)CCC(=O)Nc1ccccn1 (stereo not drawn),-15,72*,2,10,-17,i
COc1cc2cc(CN(Cc3cccnc3)C(=O)Nc3ccc(F)cc3)c(=O)[nH]c2cc1OC,·,14,·,10,·,·
CCN(CC(=O)NCc1ccc(F)cc1)Cc1cc(=O)n2ccsc2n1,-22,22,2,3,-8,·
Oc1c(Cl)cc(Cl)cc1Sc1cc(Cl)cc(Cl)c1O,-11,76*!,-3,21,48,i
CN1CCc2c(sc3c2C(=O)NC(c2ccccc2)N3)C1 (stereo not drawn),-19,-30,-6,10,11,·
SMILES,Furin inhibitor,EP2 modulator,HMGR II inh,EP2 antag,m-calpain inh,EP2 confirm
O=C1CCCc2ccccc2N1Cc1cccc(Cl)c1,-19,72*,-2,9,-11,i
CN(C)c1cccc2cccc(N(C)C)c12,-12,-37,·,10,-16,·
CCN1CCc2c(sc(NC(=O)CN3C(=O)c4ccccc4C3=O)c2C(N)=O)C1,-8,10,0,1,8,·
C=CCn1c(SCC)nc2sc3c(c2c1=O)CC(C)(C)OC3,·,80*,·,7,·,·
COc1ccc(OC)c(NC(=O)CSc2nc3ccccc3c3nc4ccccc4n23)c1,-8,23,-2,7,70*,·
Cc1ccc(Nc2nc(CSc3nnc(-c4ccccc4C)n3C)cs2)cc1,-10,71*,-3,4,-5,+
CC1=NN(c2ccc(S(=O)(=O)O)cc2)C(=O)/C1=C\c1ccc(Cl)cc1,·,50,·,43*,·,i
CCc1ccc(NC2OC(=O)c3ccccc32)cc1 (stereo not drawn),·,-3,·,5,·,·
CCCCn1c(C)cc(C)c(S(=O)(=O)c2ccccc2C)c1=O,-7,78*,0,11,-1,+
CCCCCCCNC1=CC(=O)CC(c2ccccc2)C1 (stereo not drawn),-13,-4,-1,5,74*,·
COP(=O)(OC)c1nc(-c2cccc3ccccc23)oc1NCCc1ccccc1,-97,46,-8,7,i,·
Cc1ccc(C(=O)Nc2ccccc2N2CCCCC2)cc1[N+](=O)[O-],-16,66*,1,1,18,+
Cc1[nH]nc2c1C(c1ccc(O)cc1)C1=C(CC(C)(C)CC1=O)N2 (stereo not drawn),1,24,-2,5,-95,·
O=C1NC2=C(C(=O)N(CCN3CCCCC3)C2)C(c2cccc(F)c2)N1 (stereo not drawn),·,-52,·,9,·,·
CCCCOC(=O)n1c(=S)oc2cc(Cl)ccc21,-13,71*,-3,13,24,i
COc1ccc(C(C(=O)NCc2ccc3c(c2)OCO3)N(C(=O)c2csnn2)C2CC2)cc1 (stereo not drawn),·,-28,·,12,·,·
CCOC(=O)c1sc2nccc(N(C)C)c2c1N=CNOCc1ccccc1,-15,74*,-1,10,25,+
COc1ccc(NC(=O)c2ccco2)cc1NC(=O)COc1cccc(C)c1,·,-33,·,6,·,·
CC1(C)Cc2c(C#N)c(N)sc(=S)c2CO1,-9,24,-3,37,-73,·
C=CCn1c(CNC(=O)c2cccs2)nnc1SCC(=O)c1ccc(Br)cc1,-10,52,-3,5,13,i
CC(=O)O[C@H]1C[C@@H](OC(C)=O)C(C)(C)C2C[C@@H](O)[C@]3(C)C(CC[C@@]4(C)[C@H](c5ccoc5)OC(=O)[C@H]5O[C@]543)[C@]21C (stereo partly drawn),·,20,·,11,·,·
CCOC(=O)c1c(-c2ccc(C)cc2)csc1NC(=O)c1ccc(N2C(=O)CCC2=O)cc1,-18,70*,1,12,-70,i
O=C(CSc1nccc(=O)[nH]1)Nc1ccc2c(c1)OCO2,·,-111,·,13,·,·
CC(C)C1C(C#N)=C(N)Oc2n[nH]c(-c3cccs3)c21 (stereo not drawn),-18,-38,-1,15,3,·
O=C1CC(O)(c2ccccc2)C(c2ccccc2)=C1c1ccccc1 (stereo not drawn),-10,76*,-4,10,-14,+
O=S(=O)(c1ccc(F)c(Cl)c1)N1CCCC1,-13,68*,-9,7,20,i
CCOC(=O)c1c(NC(=O)c2ccc(N3C(=O)[C@@H]4[C@H](C3=O)[C@H]3C=C[C@@H]4C3)cc2)sc2c1CC(C)CC2 (stereo partly drawn),-19,55,-1,17,-107,i
